# Experimental data reported in PubChem BioAssay AID588590 (National Center for Advancing Translational Sciences (NCATS), 2011).
# Several values for one entry are separate records, joined by “and”; a condition that tells them apart may be missing. Equal entries are not always repeated. Hit rate of the full screen: of about 390,000 compounds, about 4,000 (1%) were called active. Entries that show only a call come without a potency. Roughly 7% stayed inconclusive and do not appear here. The call rests on the fitted dose curve; in most records, active means well fitted inhibition curve with a large enough effect; inconclusive means small, poorly fitted or top-dose-only effect, or another doubt; inactive means no such curve, though single readings can be large or run the other way. The sample as a whole holds a higher share of actives than the screen did. Where a structure was tested more than once in an assay, its records may differ in their call.
# Molecular target: DNA polymerase iota (Homo sapiens) (UniProt Q9UNA4)
# Sequence (Q9UNA4 whole entry, looked up): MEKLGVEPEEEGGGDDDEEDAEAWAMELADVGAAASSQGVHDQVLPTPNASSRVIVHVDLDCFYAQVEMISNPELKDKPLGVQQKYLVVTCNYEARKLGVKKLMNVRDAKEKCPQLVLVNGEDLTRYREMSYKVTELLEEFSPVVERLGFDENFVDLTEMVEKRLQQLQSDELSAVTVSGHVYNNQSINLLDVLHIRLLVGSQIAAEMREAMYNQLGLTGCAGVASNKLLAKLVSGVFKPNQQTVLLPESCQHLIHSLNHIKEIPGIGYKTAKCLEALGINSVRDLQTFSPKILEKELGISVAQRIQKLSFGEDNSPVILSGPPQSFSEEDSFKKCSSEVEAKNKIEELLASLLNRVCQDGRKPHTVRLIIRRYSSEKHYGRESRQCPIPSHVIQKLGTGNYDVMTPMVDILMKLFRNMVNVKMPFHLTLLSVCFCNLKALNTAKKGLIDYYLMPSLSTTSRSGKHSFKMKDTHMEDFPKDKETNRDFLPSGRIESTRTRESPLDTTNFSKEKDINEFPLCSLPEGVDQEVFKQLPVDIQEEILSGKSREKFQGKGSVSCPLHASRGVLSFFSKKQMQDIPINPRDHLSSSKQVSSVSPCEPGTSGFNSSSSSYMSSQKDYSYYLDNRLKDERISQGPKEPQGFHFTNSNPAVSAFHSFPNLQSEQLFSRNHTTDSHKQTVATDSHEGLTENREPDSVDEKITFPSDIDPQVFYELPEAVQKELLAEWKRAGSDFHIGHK
# Experiment: qHTS for Inhibitors of Polymerase Iota
# Conditions: Pol iota fluorescent replication assay, 10 min; series mostly up to 115 µM
# In short: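 Pol iota at 10 nM preincubated 15 min with compounds at room temperature; reaction started with fluorescent substrate, 50 nM final. Fluorescence read kinetically at 0 and 10 min; buffer-only wells as negative control.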
# Potency means the concentration at half of the fitted maximal effect.
row,Compound,Potency
1,O=C(NCCCO)C(=O)Nc1c2c(nn1-c1ccccc1)CSC2,inactive
2,O=C(CN1CCSc2ccccc21)N1CCN(c2ccccc2)CC1,inactive
3,Cc1ccc(-c2nn3c(=O)cc(CN4CCN(S(=O)(=O)c5ccc(Cl)cc5)CC4)nc3s2)cc1,inactive
4,COc1cc(C(=O)NCCc2csc3nc(-c4ccccc4C)nn23)cc(OC)c1OC,inactive
5,CC(C)(C)n1c(=O)[nH]c2c(c1=O)CCC2,inactive
6,Cc1ccc2onc(CC(=O)N3CCN(c4ccc(Cl)cc4)CC3)c2c1,inactive
7,CCc1cccc(C)c1NS(=O)(=O)c1ccc(-c2cc(C)no2)s1,inactive
8,COc1cccc2c1cc1c(=O)n(CC(=O)N3CCN(c4cccc(Cl)c4)CC3)nc(C)n12,inactive
9,CN(Cc1ccccc1)c1ccc(-c2nc(-c3ccccc3)no2)cc1[N+](=O)[O-],inactive
10,CCC(C)N(c1ccc(/C=C/c2ccnc3ccccc23)cc1)C(C)CC (stereo not drawn),inactive
11,CN(C)C(CNC(=O)CCCOc1ccccc1)c1ccco1 (stereo not drawn),inactive
12,NC(=O)C[n+]1cccc(C(N)=O)c1,inactive
13,CC1(C)CC(=O)C(N=Nc2ccc(S(=O)(=O)N3CCCCCC3)cc2)=C(O)C1,inactive
14,O=C(O)c1ccc(Cn2c(SCc3ccc(F)cc3)nc3ccncc32)cc1,inactive
15,Cc1cc(F)ccc1NS(=O)(=O)c1ccc(-n2cccn2)cc1,inactive
16,CCc1ccc(NC(=O)CN2C(=O)C(c3ccccc3)=NC23CCCCCC3)cc1,inactive
17,COc1cc2nc(Cl)nc(NC3CC3)c2cc1OC,inactive
18,COc1ccc(-n2nc(C(=O)NCCc3ccc(Cl)cc3)c3c4ccccc4n(C)c3c2=O)cc1Cl,inactive
19,CC(C)(C)c1ccc(C(=O)C[N+]2(C)CCCc3ccccc32)cc1 (stereo not drawn),79.4 µM (active)
20,O=C(COc1ccc(/C=N/NC(=O)c2ccc(O)cc2)cc1)Nc1ccc([N+](=O)[O-])cc1,3.98 µM (active)
21,Cc1ccc(NC(=O)Cn2nnc3sc4c(c3c2=O)CCC(C)C4)cc1 (stereo not drawn),inactive

row,Compound,Potency
1,CC1CCN(S(=O)(=O)c2ccc3c(ccn3CCC(=O)NCc3ccc(N(C)C)cc3)c2)CC1,inactive
2,CC/C=C/C(=O)N1CC2(CC(c3cccc(NC(=O)CC)c3)=NO2)C[C@H]1C(N)=O (stereo partly drawn),inactive
3,CCc1ccc2ncc3c(-c4ccc(C)cc4)nn(CC(=O)NCc4ccccc4)c3c2c1,inactive
4,COc1ccc(C)cc1NC(=O)COCc1cc(-c2cccs2)on1,inactive
5,COc1ccc(C2(Nc3cccc(F)c3)C(=O)c3ccccc3C2=O)cc1,inactive
6,Cc1cc(C)c(-c2csc(NC(=O)CCCc3nc4ccccc4c(=O)[nH]3)n2)c(C)c1,inactive
7,CCNC(=O)c1sccc1-n1cccc1,inactive
8,COc1cc(NC(=O)CSc2nc3nc(C)c(Cc4ccc(C)cc4)c(C)n3n2)cc(OC)c1OC,inactive
9,Oc1ccc(N=Cc2sc3ccccc3c2Cl)cc1,8.91 µM (active)
10,CC(C)(C(=O)NO)c1ccccc1,inactive
11,N#Cc1c(C(F)(F)F)cc(-c2cccs2)nc1N1CCCCC1,inactive
12,O=C(Nc1cc(Cl)cc(Cl)c1)c1ccc2c(c1)N(Cc1cccc(Cl)c1)C(=O)c1ccccc1S2=O (stereo not drawn),inactive
13,CC(NC(=O)c1ccc(N2CCNCC2)c([N+](=O)[O-])c1)C12CC3CC(CC(C3)C1)C2 (stereo not drawn),inactive
14,O=C(COC(=O)c1cc(S(=O)(=O)N2CCOCC2)ccc1Cl)NCCc1ccccc1,inactive
15,COc1cc(OC)c(/C=C/c2ccnc3ccccc23)c(OC)c1,inactive
16,Cc1cc(=O)oc2c(C)c(OCC(=O)NCCN3CCOCC3)ccc12,inactive
17,CCn1c(C(=O)Nc2cc(Cl)ccc2C)cc2sc(Cl)cc21,inactive
18,Cc1ccccc1NC(=O)CN1C(=O)N/C(=C\c2cccn2-c2cccc(C(=O)O)c2)C1=O,5.62 µM (active)
19,O=c1/c(=C/c2ccc(CNS(=O)(=O)c3ccccc3)o2)sc2n1CCN=2,35.5 µM (active)
20,O=c1c2c(-c3ccccc3)ccnc2[nH]n1-c1ccccc1,inactive and 89.1 µM (active)
21,CCOc1ccc(CNC(=O)C2CCN(c3nnc(-n4cccc4CNc4ccc(C)cc4)s3)CC2)cc1OC,inactive

row,Compound,Potency
1,CC(C)(C)OC(=O)N1CCC(c2c(C(=O)Nc3ccc4c(c3)OCO4)cnn2-c2ccccc2)CC1,inactive
2,COc1ccccc1-c1cc2nc(C)c(CCC(=O)NC3CCCCC3)c(C)n2n1,inactive
3,CCc1cccc(-n2nnc(-c3nsc(NC(=O)c4ccc(C)cc4)n3)c2C)c1,inactive
4,COc1ccc(CCNC(=O)c2c3c(nc4ccccc24)C(=O)N(C2CCCCC2)C3)cc1OC,inactive
5,COC(=O)c1ccc(NC(=O)CCc2c(C)nn(-c3ccc(N4CCCC4)nn3)c2C)cc1,inactive
6,CCCS(=O)(=O)Nc1cccc(-c2cn3ccsc3n2)c1,inactive
7,O=C(COC(=O)c1cc(=O)[nH]c2ccccc12)Nc1nc(-c2cccc(Br)c2)cs1,inactive
8,Fc1ccc(Nc2nc(SCc3ccccc3Cl)nc3ccccc23)cc1,79.4 µM (active)
9,CC(C)C(=O)Nc1c2c(nn1-c1ccccc1)CSC2,inactive
10,COc1cc2[nH]c(C)c(CCN3CCN(c4ccccc4)CC3)c2cc1OC,inactive
11,COc1cc(-c2n[nH]c(=S)n2Cc2ccccc2)cc(OC)c1OC,inactive
12,c1ccc(CSc2nnc(-c3ccco3)c(-c3ccco3)n2)cc1,7.94 µM (active)
13,COc1ccccc1-n1c(-c2cc(-c3ccco3)[nH]n2)n[nH]c1=S,8.91 µM (active)
14,Cc1cccc(C(=O)Nc2ccc(S(=O)(=O)N3CCCCC3c3cccnc3)cc2)c1 (stereo not drawn),inactive
15,COc1ccc(Cl)cc1C(=O)NNC(=S)NC(=O)/C=C/c1ccco1,inactive
16,OCCNc1ncnc2oc(-c3ccco3)c(-c3ccco3)c12,12.6 µM (active)
17,Cc1cc(C)cc(NS(=O)(=O)c2ccc3[nH]cc(C(=O)N4CCCCC4)c(=O)c3c2)c1,inactive
18,CCN(C(=O)Cn1c(=O)nc(-c2ccccc2)c2cc(Cl)ccc21)c1cccc(C)c1,inactive
19,CCOc1ccccc1CNC(=O)Nc1cn(CC(C)C)c(=O)c2ccccc12,39.8 µM (active)
20,CC(CCCc1ccccc1)NC(=O)c1nn(-c2ccc(Cl)cc2)nc1CO (stereo not drawn),inactive
21,COc1ccc(NC(=O)CN2C(=O)C(c3ccccc3)=NC23CCCCCC3)cc1OC,inactive
